The list is not random: actives were taken first. Their share in the collection is about 5.7%.
NPSR antag = antagonists of human neuropeptide S receptor cAMP signaling. Q6W5P4. 220,000 compounds, 1% hits. CHO-NPSR cells, cAMP TR-FRET, antagonist mode. Potency, µM (highest dose often 38.3 µM), for the others: top-dose activity change, negative = inhibition, most hits filed as inhibitors; further: nearly all actives have a fitted effect of over 50% in size
B2AR arrestin = agonists driving beta-arrestin recruitment to human beta2-adrenergic receptor. beta-arrestin recruitment to beta2AR, cell-based reporter. Potency, µM (highest dose often 46.1 µM), for inactives: at the top dose activation, actives largely listed as activators. 330,000 compounds, 0.02% hits. AID 492947;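 further: 0% = DMSO controls and full agonism = EC100 isoproterenol or metaproterenol; nearly all actives have a fitted effect of over 65% in size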
Gal4-VP16 FLuc = counter-screen for ROR gamma inhibitors: Gal4-VP16 reporter | Drosophila S2 Gal4-VP16 UAS-luciferase, luminescence, 20 h | Potency, µM (doses to about 53.6 µM), for the others: at the top dose activity, negative = inhibition, most hits filed as inhibitors | 310,000 compounds, 3.5% hits | AID 2546;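 further: Gal4-VP16 expression switched on by copper sulfate through the metallothionein promoter; nearly all actives have a fitted effect of over 50% in size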
RORg inh = inhibitors of mouse ROR gamma transcriptional activity | P51450 | Drosophila S2 Gal4-RORgamma UAS-luciferase reporter, 20 h | Potency, µM (top dose mostly 53.6 µM), for inactives: top-dose activity change, negative = inhibition, hits mostly inhibitors | 310,000 compounds, 5.4% hits | AID 2551; further: nearly all actives have a fitted effect of over 60% in size
Target sequence (P51450 whole entry, looked up, the tested form may be a part): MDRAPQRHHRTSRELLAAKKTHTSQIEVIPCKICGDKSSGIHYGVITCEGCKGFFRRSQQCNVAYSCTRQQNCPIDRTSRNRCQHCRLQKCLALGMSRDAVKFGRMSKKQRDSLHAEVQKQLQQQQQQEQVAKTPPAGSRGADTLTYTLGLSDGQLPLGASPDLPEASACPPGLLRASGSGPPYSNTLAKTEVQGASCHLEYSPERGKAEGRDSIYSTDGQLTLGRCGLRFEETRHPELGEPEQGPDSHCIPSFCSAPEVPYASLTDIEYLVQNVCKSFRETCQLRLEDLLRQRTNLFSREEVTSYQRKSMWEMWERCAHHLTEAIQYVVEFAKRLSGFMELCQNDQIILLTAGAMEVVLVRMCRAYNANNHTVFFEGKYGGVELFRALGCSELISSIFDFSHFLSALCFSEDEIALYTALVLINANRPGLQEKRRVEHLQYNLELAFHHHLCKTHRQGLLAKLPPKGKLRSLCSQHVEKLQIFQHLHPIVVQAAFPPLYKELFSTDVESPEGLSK
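Compounds are pin-transferred onto Drosophila Schneider cells expressing a copper-inducible Gal4–ROR gamma transactivation domain fusion. After 1 hr, copper sulfate is added to 700 uM final; luciferase is read 20 hr later.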
An asterisk follows results filed as active; ? = inconclusive; · = not tested or not shown; [ ] = remark or other dose. The call rests on the fitted dose curve; in most records, active means well fitted curve in the direction sought with a large enough effect; inconclusive means small, poorly fitted or top-dose-only effect, or another doubt; inactive means no such curve, though single readings can be large; an effect the other way counts as inactive or inconclusive. Unless noted, on the % scale 0 is the no-effect control and ±100 the full control effect; potency means the concentration at half of the fitted maximal effect.

SMILES	NPSR antag	B2AR arrestin	Gal4-VP16 FLuc	RORg inh
CC(C)(C)c1ccc2c(c1)OC(C(=O)N/N=C\c1ccc[nH]1)CO2 (stereo not drawn)	·	?	5µM*	7.9µM*
CC(C)[C@H]1COC(c2cc(Cl)cc(Cl)c2)=N1	·	·	8%[96.6 µM]	6%[96.6 µM]
CN(C)CCCN1C(=O)c2cccc3c([N+](=O)[O-])ccc(c23)C1=O	?	-1%	1.1µM*	1.4µM*
O=C(Oc1cccccc1=O)c1ccccc1	-12%	4%	?	10µM*
CC(=O)c1ccc(NC(=O)CSc2ccc3nnc(-c4cccnc4)n3n2)cc1	15%	0%	-5%	-17%
FC(F)Oc1ccc(NC(=S)NCc2ccccc2)cc1Cl	-9%[46.1 µM]	0%	?	14µM*
CCOC(=O)c1sc(=NC(=O)c2ccccc2)n(C)c1C	?	0%	-29%	-27%
C=CCN1C(=O)/C(=C/c2ccc(O)cc2)S/C1=N/c1nccs1	-2%	3%	-21%	-8%
Cc1ccn2cc(-c3cccc(NC(=O)CCC(=O)O)c3)nc2c1	·	-1%	10µM*	7.1µM*
CCOc1ccc(NC(=O)NN2C(C)CCCC2C)cc1 (stereo not drawn)	·	-1%	0%	9%
CCc1ccc(CNC(=O)c2ccc3nc(C4CCCCC4)oc3c2)nc1	·	0%	11µM*	6.3µM*
CCC(=O)Nc1cccc(NC(=S)NC(=O)Cc2ccccc2)c1	-8%[46.1 µM]	0%	1%	-22%
Cc1ccccc1CSc1nnc(-c2ccncc2)n1C	·	0%	9%	26%
O=[N+]([O-])c1ccc(N2CCN(c3ccc(F)cc3)CC2)cc1	·	0%	-13%	7%
CCC(=O)NC(=S)Nc1ccccc1OC	0%[46.1 µM]	0%	?	?
O=C(O)[C@@H](O)[C@@H](O)[C@@H](O)[C@@H](O)C(=O)O (tested in a mixture with another compound)	·	·	-6%[17 µM]	-33%[16.9 µM]
Cc1ccc(S(=O)(=O)NCCn2nc(C)nc2C)cc1	·	-1%	-5%	-17%
CCOc1ccccc1NC(=O)C1CCN(S(C)(=O)=O)CC1	·	0%	-8%	?
C/C(=N\NC(=O)c1ccccc1)c1nc2ccccc2n1C	9%	-1%	3.2µM*	1.6µM*
S=C1NCN(C2CCCCC2)CN1Cc1ccccc1	-3%[46.1 µM]	5%	3.5µM*	1.8µM*
COc1ccc(-c2n[nH]c(=S)nc2-c2ccc(OC)cc2)cc1	·	0%	?	7.1µM*
C/C(=N\N=C(c1ccccc1)c1ccccc1)c1ccco1	-38%	0%	-5%	11%
O=C(O)c1ccc(Nc2c3ccccc3nc3ccccc23)cc1	·	-1%	20µM*	?
COc1ccc(Cn2c(/C=C/c3ccccc3)nc3ccccc32)cc1	?	-1%	?	7.1µM*
Cc1cccc(-c2cc(=O)c3cc(Br)ccc3o2)c1	·	·	10%	0%
SMILES	NPSR antag	B2AR arrestin	Gal4-VP16 FLuc	RORg inh
Cc1cc(NC(=O)c2cc(-c3cccs3)nc3ccccc23)no1	15%[46.1 µM]	0%	-10%	-32%
Cc1cccc(-c2n[nH]c(=S)n2/N=C/c2cccs2)c1	?	0%	10µM*	5µM*
CC(=O)OCC(CO)OC(C)=O (stereo not drawn) (tested in a mixture with another compound)	·	·	-2%	9%
Cn1cc(S(=O)(=O)N2CCNCC2)cc1C(N)=O	·	-1%	·	·
O=C(CCc1nc2ccccc2c(=O)[nH]1)N1CCN(S(=O)(=O)c2ccc(F)cc2)CC1	·	0%	·	·
O=C(/C=C/c1ccccc1)Nc1ccc2c(c1)OCCO2	-19%	0%	13µM*	10µM*
CCOc1ccc(NC(=S)NC(=O)c2c(Cl)c(C)nn2C)c([N+](=O)[O-])c1	6%	3%	?	10µM*
Cc1ccc(C(=O)Nc2nc(=O)n(C)s2)cc1	-7%[46.1 µM]	1%	11µM*	8.9µM*
COc1ccc(C(=O)CSc2nc(SC)ns2)cc1OC	-19%[46.1 µM]	·	22%	-9%
COc1c(-c2coc3cc4c(cc3c2=O)CC(OC(C)=O)C(C)(C)O4)ccc2c1C=CC(C)(C)O2 (stereo not drawn)	·	·	1.3µM*	2.5µM*
O=C(N/N=C/c1ccc(OCc2ccccc2)cc1)c1ccncc1	7%	3%	-17%	13µM*
COc1ccc(Cl)cc1N(CC(=O)N1CCCCCC1)S(C)(=O)=O	·	0%	-12%	-8%
CCOC(=O)c1nn(C23CC4CC(CC(C4)C2)C3)c2c1C(=O)N(c1ccc(C)cc1)C2=O	-11%[46.1 µM]	0%	7.1µM*	11µM*
Cc1ccccc1OCc1nnc(SCC(=O)O)n1Cc1ccccc1	19%	0%	-1%	-20%
COc1cc2[nH]c(=S)nc(NCc3ccc(Cl)cc3)c2cc1OC	·	0%	7.1µM*	5µM*
CN1CCN(c2ncc3nc(-c4cccs4)c(=O)n(Cc4cccs4)c3n2)CC1	·	·	?	13µM*
CCn1c(-c2nn(-c3ccc(C)cc3)ccc2=O)n[nH]c1=S	-4%	0%	-18%	-22%
CC(/C=N\NC(=O)Cn1c(C)nc2ccccc21)=C\c1ccccc1	-24%[46.1 µM]	0%	13µM*	21%
Cc1ccc(NC(=O)C(=Cc2ccc(C(=O)O)cc2)C(=O)Nc2ccc(C)cc2C)c(C)c1	?	-1%	?	16µM*
CCOC(=O)Nc1ccc(C(=O)/C=C/c2ccccc2)cc1	?	-1%	?	7.1µM*
CCCCCn1c(=O)c(-c2nc3ccccc3[nH]2)c(O)c2ccccc21	-21%	0%	7.9µM*	1.6µM*
COc1cccc(-c2nccc(-n3ccnc3)n2)c1	·	·	-24%	-38%
Cc1cc(=O)[nH]c(SCC(=O)N(CCC#N)c2ccccc2)c1C#N	-2%	0%	-1%	3%
COc1ccc(N/N=C(\C#N)C(=N)SCc2ccccc2)cc1	14%	-1%	16µM*	?
O=C(N/N=C\c1ccc([N+](=O)[O-])s1)c1cncc(Br)c1	-6%	-1%	1.1µM*	0.71µM*
SMILES	NPSR antag	B2AR arrestin	Gal4-VP16 FLuc	RORg inh
COc1cc2c(cc1NC(=O)COC(=O)c1ccccc1)oc1ccccc12	-8%	0%	-2%	-27%
O=C(/C=C/c1ccc(F)cc1)NC(=S)Nc1ccccc1C(=O)NC1CCCCC1	0%[46.1 µM]	-1%	13µM*	?
Cc1ccc(C(=O)NC(=O)CSc2ncccc2C(=O)O)cc1	14%	0%	0%	1%
Cc1cc(NC(=O)c2c(-c3c(Cl)cccc3Cl)noc2C)n(C)n1	-15%	-1%	1%	22%
CCN(CC)c1ccc(C=C(c2nnnn2-c2ccccc2)c2nnnn2-c2ccccc2)cc1	-23%	-1%	2%	4%
Cc1cccc(NC(=S)N/N=C/c2cccn2Cc2ccc(F)cc2)c1	-27%	0%	2.2µM*	0.2µM*
Cc1ccc(N2CC(C(=O)Nc3ccc4c(c3)OCO4)CC2=O)cc1C (stereo not drawn)	·	0%	1%	-8%

Compound activity: PubChem BioAssay, National Center for Advancing Translational Sciences (NCATS)
